According to publication PMC12136788:
Residue numbers refer to the chain shown, from its start. The full ranking holds about 5,800 sequences; the median of “enrichment r” is about 0.68, and the highest 2% start at about 11. The full list was thinned out, with the highest values kept by preference.

B1: chr2:27433287:27433389:+|CDS|ENSG00000115216|unk|FALSE|unique (ssRNA)
RNA: GGGAGUUCUACAGUCCGACGAUCUUCCAGCAUGUCGGAGGGGGAGUCCCAGACAGUACUUAGCAGUGGCUCAGACCCAAAGGUAGAAUCCUCAUCUUCAGCUCCUGGCCUGACAUCAGUGUCACCUCCUGUGACCUCCACAACCAACAGAGGAUUGAGCAUCA
B2: chr8:6811200:6812339:-|CDS|ENSG00000275591|control|control|control (ssRNA)
RNA: GGGAGUUCUACAGUCCGACGAUCAUGUAGAGGCUUCUGCCCCAGUGCAGGCUUCCCUGGAAGAACCCUCAGUAUCUCAGAGCUAGAGGAGCCGCUGGAGCCCAAAAGGGAGCUAAGUCACCAUGCAGCUGUUGGUGUGUGGGUCAACAGAGGAUUGAGCAUCA
B3: chr19:58083837:58084684:-|three_prime_utr|ENSG00000121413|control|control|control (ssRNA)
RNA: GGGAGUUCUACAGUCCGACGAUCGCUCGCAUCCGAGGGGAGCCGCCGGAUGUGGAAGAAGACUCGGCUUUCCUGCAGCCAUUUAGUGCCGCCCCAUGCUAGGUUAUUUGACAUUGUGCAGUGUAGAGUUGCCUUAAAGUGCGUCAACAGAGGAUUGAGCAUCA
B4: chr1:211748167:211748268:-|3pUTR|ENSG00000123684|msi1|FALSE|unique (ssRNA)
RNA: GGGAGUUCUACAGUCCGACGAUCGUACUGCAUCAGUGAGAUGAGUAGGGUUUUUGUUUGGGAUUGUAAGACUAUUAAGAUCCUAGUAAGUCAGUGGUAGUUUACUGUGAUGUGAGCAUUGUAGAUUCCCCCGUUGUCACUAAUCAACAGAGGAUUGAGCAUCA
B5: chr17:63354981:63355093:+|CDS|ENSG00000170921|unk|total|mutant (ssRNA)
RNA: GGGAGUUCUACAGUCCGACGAUCCAGUCAAGGGUCCUAUCUAUAUCUGAAACUUACAUUUGACCUCACCGAGAAAGGCUAUCCCGUGUUAAAGAGCUCCCGCUACAAAGCCGUUCCUGUUUCGCUCUCAGAGGUUUAUUUACUCAACAGAGGAUUGAGCAUCA
B6: chr11:72288215:72288316:-|3pUTR|ENSG00000162129|unk|FALSE|unique (ssRNA)
RNA: GGGAGUUCUACAGUCCGACGAUCACCCAGCUAAUUUUUUUUGUAUUUUUAGUAAAGACGGGGUUUCACCAUGUUUGCCAGGCUAGUCUCAAACUCCUGGUCUCAAGUGAUCCACCCACCUUGGCCUCCCAGAGUGCUGAGAUUCAACAGAGGAUUGAGCAUCA
B7: chr11:107429260:107429366:-|CDS|ENSG00000152404|unk|total|mutant (ssRNA)
RNA: GGGAGUUCUACAGUCCGACGAUCGAGGAAACCCACAUAUUCAGAUAAAGCACAAAAUUGUCAAGAAAGCCGAGAAUCAGACUCCGUAAAAUAUGGUAACAGUUCAAGGGACCGAUAUGCUACAACAGAUACUGCAAAAAACCGCAACAGAGGAUUGAGCAUCA
B8: chr11:69653362:69653473:+|3pUTR|ENSG00000110092|msi1_unk|FALSE|overlapping (ssRNA)
RNA: GGGAGUUCUACAGUCCGACGAUCACUGCCAUGUACUAGUUUUAGUUUUCUCUUAGAACAUUGUAUUACAGAUGCCUUUUUUGUAGUUUUUUUUUUUUUUAUGUGAUCAAUUUUGACUUAAUGUGAUUACUGCUCUAUUCCAAACAACAGAGGAUUGAGCAUCA
B9: ENSG00000136451:be:win_3351|3pUTR|ENSG00000136451|bound_else_gene|NA|bound_elsewhere_windowed (ssRNA)
RNA: GGGAGUUCUACAGUCCGACGAUCGAAGGCAACACAUUCCUACACUUUUAAUGUAUAUGUUUGUUAUAAUGUCCAUGUAAACAUGCCCUAUGUUUGUGCCUUUUAAUUAGUUUGUCUCAAUAAACAAAAUGUAGAGAAAAAUAUCAACAGAGGAUUGAGCAUCA
B10: chr7:115017934:115018035:+|3pUTR|ENSG00000135272|unk|FALSE|unique (ssRNA)
RNA: GGGAGUUCUACAGUCCGACGAUCUGAGAUGAAACGUAGUUUCUAGUUAUAUCAUUACUUAAAGGGCUUAAAAAGAAAAAACUUAGCAAACUUUUGAAUCUUUCUUUUAUUGCUAUUUACACAUACAUACACACAUACAAAACCCAACAGAGGAUUGAGCAUCA
B11: chr19:9526975:9527076:-|3pUTR|ENSG00000130818|unk|FALSE|unique (ssRNA)
RNA: GGGAGUUCUACAGUCCGACGAUCCCUCUCAGACCUUCCAUCAUUACUAUAUUUCACUUUUAUGCCUAUAAACACACACAAAUUAGCAUAUGUAAUCUAAUACAUUGUAGCUAUUUUUCAGAAGUUAUCAGAUCAAUUAAGUAUCAACAGAGGAUUGAGCAUCA
B12: chr10:92030471:92030572:+|3pUTR|ENSG00000095564|unk|total|mutant (ssRNA)
RNA: GGGAGUUCUACAGUCCGACGAUCUAUUUUUUUAUUAACUAUUUAUUUGCCCGUUCCAUAAACCAGCUCUUUAACACCGCUUACCGUAAUUGAUAUUUUCUCCGAAUAAGUACAGAGCAAUAUAUCAUUAAAGGGCUAUGAAGGCAACAGAGGAUUGAGCAUCA
B13: chr10:92030471:92030572:+|3pUTR|ENSG00000095564|unk|FALSE|unique (ssRNA)
RNA: B12 RNA with C50U, C51A, C76U, C77A, C83U, C84A, C101U, C102A
B14: chr17:44253117:44253371:-|CDS|ENSG00000004939|control|control|control (ssRNA)
RNA: GGGAGUUCUACAGUCCGACGAUCCAAACCUGAGCGCAAGAUGGUCAAGGGCUCCGGCUUCCACCUGGACCUGCUGCUGGUAGUAGGCAUGGGUGGGGUGGCCGCCCUCUUUGGGAUGCCCUGGCUCAGUGCCACCACCGUGCGCAACAGAGGAUUGAGCAUCA
B15: chr6:105096826:105097152:-|3pUTR|ENSG00000112276|msi1|FALSE|unique (ssRNA)
RNA: GGGAGUUCUACAGUCCGACGAUCACUUGCAACCUAGUUUUAAAAUACAUGAGGAUUUUAUGAAAGCUUUAUACAGACAUUUAUAGGAAACUCAUUCUUUGAUUUUAGGUGCCAUUUAAAUUGAUAACACUUACUUUAUAAAAACAACAGAGGAUUGAGCAUCA

The binders below were run against T1, UNK ZnF1-6 (called full-length) (human, UniProt Q9C0B0 30-357) (assay: nsRBNS (natural sequence RNA bind-n-seq); RBNS binding buffer (assumed for nsRBNS): 25 mM Tris pH 7.5, 150 mM KCl, 3 mM MgCl2, 0.01% Triton X-100, 500 ug/ml BSA, 20 U/ml SUPERase-In, 4 C; UNK is unkempt and MSI1 is Musashi-1; names of the RNAs are library labels; protein concentration not given here; high values mean tight binding).
T1 sequence: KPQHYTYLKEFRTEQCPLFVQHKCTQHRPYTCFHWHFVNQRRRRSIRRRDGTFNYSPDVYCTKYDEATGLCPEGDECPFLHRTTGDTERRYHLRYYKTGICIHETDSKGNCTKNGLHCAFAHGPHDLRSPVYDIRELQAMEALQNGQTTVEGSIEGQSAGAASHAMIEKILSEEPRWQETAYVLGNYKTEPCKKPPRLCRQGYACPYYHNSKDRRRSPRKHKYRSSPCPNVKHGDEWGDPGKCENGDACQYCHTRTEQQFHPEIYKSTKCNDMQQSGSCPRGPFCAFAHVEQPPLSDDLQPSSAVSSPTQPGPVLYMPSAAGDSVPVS
B1 was tested, and the binding signal was 0.848 enrichment R.
B2 gave a binding signal of 0.868 enrichment R.
For B3, the binding signal was 0.832 enrichment R.
Work on B4 yielded a binding signal of 0.481 enrichment R.
In the case of B5, the binding signal is reported as 0.664 enrichment R.
For B6, the binding signal was 3.92 enrichment R.
B7 gave a binding signal of 0.603 enrichment R.
With B8 the binding signal was 80.9 enrichment R.
Work on B9 yielded a binding signal of 2.53 enrichment R.
B10 gave a binding signal of 5.81 enrichment R.
Work on B11 yielded a binding signal of 4.62 enrichment R.
B12 gave a binding signal of 5.92 enrichment R.
For B13, the binding signal was 34.3 enrichment R.
With B14 the binding signal was 0.5 enrichment R.
Work on B15 yielded a binding signal of 1.57 enrichment R.
